Compound activity from PubChem BioAssay.
TRHR agonist: qHTS for Small Molecule Agonists and Allosteric Enhancers of Human TRH Receptor: Primary Screen for Agonists; activation, % at 2 µM; TRHR cells, calcium flux fluo-8, FDSS agonist mode; actives 0.18% (n = 360,000); also: 0% is about no effect
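Agonist-mode FDSS calcium read (Ex 480/Em 530, 1 s cycles) in 1536-well TRHR cells with fluo-8 dye, after 10-cycle baseline and 23 nL compound addition; TRH at EC20 (10 nM final) added afterwards for the enhancer phase.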
D1 PAM: Potentiators of Human D1 Dopamine Receptor: qHTS; actives 0.036% (n = 360,000); potentiation, % at 10 µM; HEK293 TREx D1 cells, calcium flux, dopamine EC20 potentiation; in the data active = potentiation above about 30%; also: 0% is about no effect
Target sequence (P21728 whole entry, looked up): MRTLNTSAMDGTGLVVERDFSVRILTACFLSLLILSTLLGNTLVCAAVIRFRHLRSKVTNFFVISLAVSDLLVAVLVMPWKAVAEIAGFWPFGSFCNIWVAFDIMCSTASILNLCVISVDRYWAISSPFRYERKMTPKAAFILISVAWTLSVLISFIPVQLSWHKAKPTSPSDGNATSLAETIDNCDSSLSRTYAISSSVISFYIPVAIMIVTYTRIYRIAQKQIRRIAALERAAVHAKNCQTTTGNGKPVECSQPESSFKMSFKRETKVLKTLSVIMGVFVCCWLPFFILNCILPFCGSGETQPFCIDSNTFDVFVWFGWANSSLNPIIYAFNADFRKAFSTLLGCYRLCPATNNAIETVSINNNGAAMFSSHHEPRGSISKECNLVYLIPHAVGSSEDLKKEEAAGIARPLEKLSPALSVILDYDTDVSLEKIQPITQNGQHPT
D1 ag: Allosteric Agonists of the Human D1 Dopamine Receptor: qHTS; D(1A) dopamine receptor (Homo sapiens), P21728; HEK293 T-REx D1 cells, calcium flux, agonist mode; activation, % at 2 µM; actives 1% (n = 360,000); AID 504660, 2011; also: 0% is about no effect
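Tetracycline-induced HEK293 TREx D1 cells, force-coupled to calcium signalling, were dye-loaded with a no-wash calcium kit. Compound was pin-added after a 10 s baseline. Fluorescence was read kinetically at 1 cycle/s for 180 s, with calcium rises flagged as agonism.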
D1 antagonist: Antagonist of Human D 1 Dopamine Receptor: qHTS; actives 3.2% (n = 360,000); AID 504652, 2011; D(1A) dopamine receptor (Homo sapiens), P21728; activity change, negative = inhibition, % at 10 µM; HEK293 TREx D1 cells, calcium flux, dopamine EC80; hits give low values; in the data active = activity change below about -30%; also: % is scaled to controls: 0 for no effect and ±100 for the full control effect
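HEK293 T-REx cells expressing inducible, force-coupled D1 receptor; no-wash Ca dye, 30–90 min RT. Cmpd → 180 s read at 1 Hz → EC80 DA → 180 s read.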
TRHR PAM: qHTS for Small Molecule Agonists and Allosteric Enhancers of Human TRH Receptor: Primary Screen for Enhancers; AID 493056, 2011; TRHR cells, fluo-8 calcium fluorescence, EC20 TRH enhancement; actives 0.66% (n = 360,000); enhancement, % at 2 µM; in the data active = enhancement above about 30%; also: 0% is about no effect
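TRHR-expressing cells loaded with fluo-8 calcium dye were read kinetically (ex 480/em 530) during compound addition, then stimulated with an EC20 of TRH (10 nM final). Enhancement of the Gq-mediated intracellular calcium response was scored.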
The depositor's hits bear a star; / = no result shown. Only some compounds are listed: those with a hit (about 4.7% of all), similar ones and a draw of the others. Rule as the data show it, unless noted: active = activation above about 30%; inactive = the rest.

SMILES	TRHR agonist	D1 PAM	D1 ag	D1 antagonist	TRHR PAM
CN(CC(=O)Nc1ccc(F)cc1)C(=O)CSc1ncccn1	0	2	1	7	0
O=c1cc(CN2CCC(Cc3ccccc3)CC2)nc2sccn12	0	-1	0	0	2
CCOc1ccc2nc(NC(=O)c3cc(=O)c4cc(C)cc(C)c4o3)sc2c1	0	0	0	-6	3
Cc1ccccc1NC(=O)Cc1nc(COC(=O)c2ccc(S(C)(=O)=O)c([N+](=O)[O-])c2)cs1	-1	-8	5	-36*	-4
O=C(Nc1nc2cc3c(cc2s1)OCCO3)C1=COCCO1	0	2	3	4	0
Cc1ccc(OCCCCNC2CCCCC2)c(C)c1	-5	-5	57*	-19	-2
NC(=O)c1c(NC(=O)c2ccccc2C(=O)O)sc2c1CCCC2	0	-4	2	5	-12
CCOc1ccc(CNS(=O)(=O)c2cccs2)cc1OCC	0	1	8	-2	10
COc1cc(NC(=O)CCS(=O)(=O)c2ccc3c(c2)CC(=O)N3C)cc(OC)c1OC	0	-5	5	-77*	0
COc1ccc(C(=O)Nn2c(C)nnc2-n2nc(C)cc2C)cc1OC	0	3	-2	-31*	-2
Cc1cccc2cncc(OCc3nnc(SC(F)F)n3C)c12	0	-1	1	10	41*
C=CCN1C(=Nc2cccnc2)SCC1(O)c1ccc(C)cc1 (stereo unspecified)	1	-14	19	-56*	-4
COc1cc(N)c(Cl)cc1C(=O)N[C@H]1CCN(CCCOc2ccc(F)cc2)C[C@H]1OC	0	-2	12	-3	5
CCC(=O)c1ccc(OC(=O)C2CCN(C3=NS(=O)(=O)c4ccccc43)CC2)cc1	-1	0	0	5	3
Cc1ccc(/C=C2\CCC3=C2OC(N)=C(C#N)C3c2ccc(C)cc2)cc1 (stereo unspecified)	68*	-5	135*	-57*	15
CC(C)NC(=O)CN1C(=O)c2cccnc2Sc2ccccc21	0	0	1	4	-5
CCCCCCN1C=CC(=C/C=C(\C#N)C(=O)OCC)C=C1	165*	-5	178*	-7	31*
COc1cccc(C2Nc3ccccc3NC3=C2C(=O)CC(C)(C)C3)c1 (stereo unspecified)	0	-4	1	17	12
CC(C)CN(C(=O)c1cccc([N+](=O)[O-])c1)c1c(N)n(CC(C)C)c(=O)[nH]c1=O	-2	-12	4	-3	33*
C/C=C(\C)C(=O)O[C@@H]([C@H](O)c1cc2ccc(=O)oc2cc1OC)C(C)(C)O	0	-1	1	/	5
COc1ccc(-c2csc(NC(=O)c3ccccc3NS(=O)(=O)c3ccc(F)c(F)c3)n2)cc1	1	-10	23	-49*	-9
COc1ccc2oc(C(=O)OCC(=O)NC3CCCC3)c(C)c2c1	0	-3	3	-37*	1
O=C(CCCc1ccccc1)Nc1ccccc1[N+](=O)[O-]	0	3	1	-3	-5
CCOC(=O)c1ccccc1NC(=O)CSc1cn(CC(=O)N2CCCCCC2)c2ccccc12	0	-1	1	-10	-9
COc1ccc(C(c2c(NC(C)=O)sc3c2CCCC3)N2CCN(CCO)CC2)cc1OC (stereo unspecified)	1	2	6	-11	-7
SMILES	TRHR agonist	D1 PAM	D1 ag	D1 antagonist	TRHR PAM
O=C(CCS(=O)(=O)c1cccc2nonc12)N1CC(=O)N(CCc2ccccc2)C(=O)C1	0	-2	11	-91*	2
CCC1CCCCN1S(=O)(=O)c1ccc(NC(=O)c2ccncc2)cc1 (stereo unspecified)	0	-5	18	-34*	-2
Cc1nnc(SC(C)C(=O)Nc2ccc3ccccc3c2)n1C (stereo unspecified)	0	2	1	-8	-2
CC(=O)c1cccc(NC(=O)COC(=O)c2ccc3c(c2)OCO3)c1	0	/	9	-31*	11
CCOc1ccc(S(=O)(=O)N(CC(=O)NCCSc2ccc(C)cc2)c2ccccc2)cc1	0	-1	9	4	5
Cn1nnnc1Sc1ncnc2scc(-c3ccccc3F)c12	-1	-2	0	14	5
CCn1c(=O)n(CC)c2cc(N3CCCC3)c(NC(=O)Nc3cc(C)cc(C)c3)cc21	1	0	40*	-6	0
COc1ccc(C2=C(C)C(=NCCCN3CCN(c4cc(C)ccc4C)CC3)NS2(=O)=O)cc1	0	0	-1	-2	2
COc1ccc(NC(=S)N(Cc2ccc(C)cc2)Cc2ccccn2)cc1	0	-3	1	-31*	3
Cc1ccc(C(=O)NCCNC(=O)Cc2ccccc2)cn1	0	7	2	6	0
CC(=O)N1CCOc2ccc(S(=O)(=O)NCc3ccc(Cl)cc3)cc21	0	-7	4	-1	-3
CNNC(=S)Nc1cccc(C(F)(F)F)c1	0	-1	0	3	-1
COc1ccc(-c2noc(CNS(=O)(=O)c3ccc(NC(C)=O)cc3)n2)cc1	0	5	3	13	3
O=C(NCc1ccccc1Cl)c1ccc(CS(=O)Cc2ccc(Cl)cc2)o1 (stereo unspecified)	0	6	3	-46*	-7
Cc1cccc(C)c1NC(=O)N1CCN(c2nc3ccccc3s2)CC1	-1	-5	8	-1	-4
CCN1CCN(CC(O)COC(c2ccccc2)c2ccccc2C)CC1 (stereo unspecified)	0	0	2	3	3
c1ccc(Nc2nc(-c3ccccn3)cs2)cc1	1	-8	4	9	5
O=C(Cc1ccccc1)Nc1ccc(NC(=O)c2cccs2)cc1	-1	-4	1	-30*	0
COc1ccc(-c2nnc(NC(=O)c3ccccc3[N+](=O)[O-])s2)c(OC)c1	0	-5	5	-8	-2
CC(=O)N(C1=C(Cl)C(=O)c2ccccc2C1=O)C1CCCCC1	1	-15	1	-35*	-10
O=c1c2ccccc2nnn1Cc1nnc(-c2ccccc2Br)o1	0	6	47*	13	-4
